Shown are actives, neighbours in structure and some others; about 1.1% of the full set was active somewhere.
PI4K2A block – blocks human PI4K2A kinase activity; Q9BTU6; purified PI4K2A, ADP-Glo luminescence, 1 h; hits give low values; activity change, negative = inhibition, % at 76.9 µM; AID 1346378; 0.13% of 420,000 active; in the data active = activity change below about -50%; inconclusive = mostly about -30% to -49%;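 also: -100% = wells without enzyme as full effect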
Target sequence (Q9BTU6 whole entry, looked up): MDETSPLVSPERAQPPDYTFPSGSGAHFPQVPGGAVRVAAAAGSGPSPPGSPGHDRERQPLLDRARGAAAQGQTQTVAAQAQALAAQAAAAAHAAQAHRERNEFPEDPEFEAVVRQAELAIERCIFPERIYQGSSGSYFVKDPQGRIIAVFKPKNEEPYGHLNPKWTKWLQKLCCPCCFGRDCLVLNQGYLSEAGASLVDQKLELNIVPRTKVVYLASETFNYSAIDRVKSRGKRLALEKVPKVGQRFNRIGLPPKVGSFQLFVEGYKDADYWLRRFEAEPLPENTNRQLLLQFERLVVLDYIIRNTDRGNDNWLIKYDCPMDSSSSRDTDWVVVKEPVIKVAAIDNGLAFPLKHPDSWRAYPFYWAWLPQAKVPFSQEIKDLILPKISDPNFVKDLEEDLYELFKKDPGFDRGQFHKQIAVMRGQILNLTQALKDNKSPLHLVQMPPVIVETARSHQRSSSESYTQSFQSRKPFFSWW
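In this quantitative HTS, ADP production by PI4K2A was quantified luminescently after 1 h at ambient temperature; 100 microM adenosine served as plate-quality control.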
GALK inh – galactokinase (human) inhibition; P51570; Purified GALK, Kinase-Glo residual ATP luminescence; Potency, µM (series often up to 57.5 µM), without a hit: at the highest dose activity change, negative = inhibition, hits mostly inhibitors; 0.007% of 270,000 active; AID 1868; also: potency is read from the fitted curve at half-maximal effect
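GALK at 5 nM final was combined with compound, 35 uM ATP and 100 uM galactose in HEPES pH8.0 with MgCl2 and DTT. The reaction ran one hour at room temperature before luminescent ATP detection.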
Integrin act MD – activates integrin-mediated alleviation for muscular dystrophy; Potency, µM (doses to about 38.3 µM), without a hit: at the top dose activation, actives largely listed as activators; alpha7betagal myoblasts, beta-gal FDG fluorescence, 48 h; AID 624291; 0.064% of 350,000 active;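 also: potency is read from the fitted curve at half-maximal effect; 100% = response of the positive control SU9516; nearly all actives have a fitted effect of over 60% in size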
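alpha7betagal+/- myoblasts (passage 13, 250/well) treated 48 h at 37C with compounds at 1:260 dilution of DMSO stock. Lysed, then beta-galactosidase activity read as FDG fluorescence (ex 480/em 540) after 30 min, with pre-read for autofluorescence.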
LDHA block – blocks human lactate dehydrogenase A; P00338; activity change, % (values are at about 110 or 230 µM); 0.15% of 480,000 active; purified LDHA, NADH/diaphorase-resazurin fluorescence; hits give low values; AID 1347041; in the data active = activity change below about -30%; inconclusive = mostly about -25% to -30%;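 also: plate controls were DMSO wells for no effect and wells without enzyme for full effect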
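Resorufin fluorescence (ex540/em590), read at 0 and 20 min after diaphorase/resazurin addition, reports the NADH left after a 5 min room-temperature reaction of 2 nM human LDH5 with 0.06 mM NADH and 0.2 mM pyruvate.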
rTrxR1 inhibitor – rat TrxR1 inhibition; 1% of 390,000 active; O89049; recombinant rTrxR1, NADPH fluorescence consumption, selenite substrate; Potency, µM (highest dose often 114 µM), without a hit: at the highest dose activity change, negative = inhibition, actives largely listed as inhibitors; AID 588453; also: potency is read from the fitted curve at half-maximal effect; nearly all actives have a fitted effect of over 65% in size
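Rat TrxR1 (90 nM in the dispensed reagent) was pre-reduced with 400 uM NADPH for 5 min at room temperature, then incubated with compound for 15 min. After 400 uM selenite was added, NADPH fluorescence (Ex 340/Em 450 nm) was followed for 8 min.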
TrxR1 substrate – is turned over as a substrate by rat TrxR1. O89049. purified TrxR1 substrate turnover, NADPH consumption readout. Potency, µM (highest dose often 114 µM), inactives show at the top dose activity change, negative = substrate turnover. 0.01% of 390,000 active. AID 588456; also: potency is read from the fitted curve at half-maximal effect; nearly all actives have a fitted effect of over 50% in size
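Rat TrxR1, dispensed at 90 nM, was prereduced with 400 uM NADPH (final) for 5 min at ~22 deg C, then incubated with compound 15 min before 400 uM selenite. A first-read NADPH fluorescence drop versus no-compound background flagged substrates.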
Starred values were filed as active, the others as inactive; [ ] = dose if it differs, or a comment. Unless noted, calls follow the shape of the dose curve; as a rule, active = well fitted curve in the direction sought with a large enough effect; inconclusive = small, poorly fitted or top-dose-only effect, or another doubt; inactive = no such curve, though single readings can be large; an effect the other way counts as inactive or inconclusive. Unless noted, % is scaled to controls: 0 for no effect and ±100 for the full control effect.

What do the screens show for `Cc1ccc(C(CC(=O)N2CCOCC2)c2ccco2)cc1` (stereo unspecified)?
PI4K2A block: -3; GALK inh: 0%; Integrin act MD: -14%; LDHA block: 3; rTrxR1 inhibitor: 45µM*; TrxR1 substrate: 2%

How did CCOc1ccc(NC(=O)c2oc3ccccc3c2NC(=O)c2c(F)cccc2F)cc1 do in these assays?
PI4K2A block: -24; LDHA block: 3; rTrxR1 inhibitor: 56µM*; TrxR1 substrate: 19%

Results for CCN1c2ccccc2N(C)C1(C)c1ccccc1 (stereo unspecified) ?
PI4K2A block: -15; GALK inh: 1%; Integrin act MD: -59%; LDHA block: 28; rTrxR1 inhibitor: 45µM*; TrxR1 substrate: -10%

Results for COCCn1c(=NC(=O)CCS(=O)(=O)c2ccccc2)sc2cc(F)ccc21 ?
PI4K2A block: 3; GALK inh: -2%; Integrin act MD: -44%; LDHA block: -4; rTrxR1 inhibitor: inconclusive; TrxR1 substrate: -5%

Results for Cc1cc(C)cc(N2CC(c3nc(-c4cccnc4)no3)CC2=O)c1 (stereo unspecified) ?
LDHA block: -2

Results for COc1ccccc1CCNC(=O)C1CCC(=O)N(Cc2ccccc2OC)C1 (stereo unspecified) ?
PI4K2A block: -5; GALK inh: 6%; Integrin act MD: 1%; LDHA block: -5; rTrxR1 inhibitor: inconclusive; TrxR1 substrate: -11%

How did Cc1ccc(NC(=O)N/C=C/c2ccco2)cc1C do in these assays?
PI4K2A block: -12; GALK inh: -5%; Integrin act MD: -13%; LDHA block: 2; rTrxR1 inhibitor: inconclusive; TrxR1 substrate: 2%

Results for COc1ccc2c(c1)c(C(C)=O)c(C)n2-c1ccc(C(C)=O)cc1 ?
PI4K2A block: -1; GALK inh: -1%; Integrin act MD: 0%; LDHA block: -12; rTrxR1 inhibitor: 2%; TrxR1 substrate: -1%

Results for CSc1ncc(Cl)c(C(=O)Nc2ccccc2C)n1 ?
PI4K2A block: 4; GALK inh: -2%; Integrin act MD: -23%; LDHA block: -6; rTrxR1 inhibitor: 8%[57.1 µM]; TrxR1 substrate: 10%[57.1 µM]

How did CC(C)(C)c1nnc2sc(-c3c[nH]c4ccccc34)nn12 do in these assays?
LDHA block: -3

How did CC1CCCC(c2ccc(O)cc2)(c2ccc(O)cc2)C1 (stereo unspecified) do in these assays?
LDHA block: 0

How did CCOC(=O)CS(=O)(=O)c1nc(-c2ccccc2)cc(C(F)(F)F)n1 do in these assays?
PI4K2A block: 2; GALK inh: -2%; Integrin act MD: -59%; LDHA block: -4; rTrxR1 inhibitor: inconclusive; TrxR1 substrate: 8%[57.1 µM]

Results for Cc1ccc(S(=O)(=O)c2ncccc2[N+](=O)[O-])cc1 ?
PI4K2A block: 0; GALK inh: 1%; Integrin act MD: -9%; LDHA block: 2; rTrxR1 inhibitor: 2µM*; TrxR1 substrate: -1%[57.1 µM]

What do the screens show for `Cc1nc2ccc(C(=O)OCC(=O)NC3CC3)cc2nc1C`?
LDHA block: 6

What do the screens show for `COc1cc(NS(=O)(=O)c2ccc(NC(=O)c3ccc(OC)c(Br)c3)cc2)nc(OC)n1`?
PI4K2A block: -2; LDHA block: -50*; rTrxR1 inhibitor: 3%; TrxR1 substrate: -2%

What do the screens show for `COC(=O)C1=C(C)NC(=O)CC1C(=O)Nc1ccc(Cl)cc1` (stereo unspecified)?
LDHA block: -65*

What do the screens show for `Cc1ccc(C(=O)CC(Nc2ccc(Cl)cc2)c2ccccc2)cc1` (stereo unspecified)?
LDHA block: 6

What do the screens show for `CCOc1ccc(NC2=C(OC)C(=O)c3ccccc3C2=O)cc1`?
PI4K2A block: -25; GALK inh: 2%; Integrin act MD: -17%; LDHA block: 18; rTrxR1 inhibitor: 7%[57.1 µM]; TrxR1 substrate: 6%[57.1 µM]
